Assay results: PubChem BioAssay (NCI)
About 83,000 compounds went through this panel and 20% of them were active in at least one assay; those are over-represented in the sample as a whole.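 Interpretation: 100, growth as untreated; towards 0, rising growth inhibition; 0, no net growth; 0 to -100, cell death. Compounds scoring below 10 were considered active.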 Activity calls are given as the source filed them.

tested on: UACC-257 melanoma; test: NCI-60 one-dose screen, 48 h (100 = growth as untreated, 0 = no growth, -100 = all killed); details: 10 µM

Row | Structure (SMILES) | growth
1 | CSc1nn(-c2ccccc2)c2ncnc(Oc3ccccc3)c12 | 107% (inactive)
2 | COc1ccc(/C=C/C(=O)Nc2ccc(-c3nc4ccc(OC)cc4s3)cc2)cc1 | 111% (inactive)
3 | O=C(/C=C/c1cc2ccccc2[nH]c1=O)c1ccc2c(c1)OCO2 | 94.2% (inactive)
4 | COc1ccc(N2C(=O)C3c4[nH]c5ccc(OCc6ccccc6)cc5c4C4CCC(C(C)C)CC4C3C2=O)cc1 (stereo not given) | 96.1% (inactive)
5 | COc1cc(C(=C2O[C@@H]([C@H]3COC(C)(C)O3)[C@H]3OC(C)(C)O[C@@H]23)c2cc(OC)c(OC)c(OC)c2)cc(OC)c1OC | 105% (inactive)
6 | COc1ccccc1/C=C/C(=O)c1ccccc1 | 94.3% (inactive)
7 | COc1ccc(C2=Nc3c(C)nn(-c4ccccc4)c3NC(c3ccc(Oc4ccnc5cc(Cl)ccc45)c(OC)c3)C2)cc1 (stereo not given) | 98.3% (inactive)
8 | NC(=O)SCC(=O)Nc1ccc(S(N)(=O)=O)cc1 | 101% (inactive)
9 | c1ccc([I+]c2ccccc2)cc1 | 78.6% (inactive)
10 | CCN1CCCC1CNC(=O)c1ncc(-c2ccc(C(F)(F)F)cc2)c(NC2CCCCCC2)n1 (stereo not given) | -46.2% (active)
11 | Cc1ccc(N=Nc2c(N)nc(N)[nH]c2=O)cc1C | 107% (inactive)
12 | COc1ccc(/C=C2/CN(C(=O)c3ccc(C)cc3)C/C(=C\c3ccc(OC)cc3)C2=O)cc1 | 98.1% (inactive)
13 | COc1cc(-c2cc(/C=C3\C(=O)Nc4cc(Cl)ccc43)[nH]n2)cc(OC)c1OC | 78% (inactive)
14 | O=C(Nc1cccc(-n2cc(-c3ccncc3)c(-c3ccc(O)c(Cl)c3)n2)c1)c1ccc(N2CCOCC2)c(C(F)(F)F)c1 | 60.1% (inactive)
15 | COc1ccccc1CNCCCN1C(=O)c2ccc3c4c(ccc(c24)C1=O)C(=O)N(CCCN)C3=O | -91.9% (active)
16 | N=c1c2c(-c3ccccc3)c(-c3ccccc3)n(Cc3ccccc3)c2ncn1CCCO | -24.9% (active)
17 | CCCC(F)C(=O)O (stereo not given) | 92.2% (inactive)
18 | O=C(N/N=C\c1cc(Cl)ccc1[N+](=O)[O-])c1ccco1 | 95% (inactive)
19 | COC(=O)c1ccc(=O)oc1 | 100% (inactive)
20 | Oc1[nH]c2ccc(Cl)cc2c1/C=c1/ccc2c(c1)N=C(c1cc(F)cc(F)c1)N=2 | 70.5% (inactive)
21 | CN(Cc1ccccc1)Cc1ccc([N+](=O)[O-])cc1I | 103% (inactive)
22 | O=C(CCCCC(=O)Nc1ccc2c(c1)/C(=C/c1ccc[nH]1)C(=O)N2)NO | 70.6% (inactive)
23 | O=C1/C(=C/c2ccc(Cl)cc2)SC(=Nc2ccc(Cl)cc2)N1Cc1nc2ccccc2[nH]1 | 87.2% (inactive)
24 | O=C(C[P+](c1ccccc1)(c1ccccc1)c1ccccc1)C[P+](c1ccccc1)(c1ccccc1)c1ccccc1 | -82.3% (active)
25 | N=C(N)c1ccc(-c2ccc(-c3ccccc3)o2)nc1 | 94.6% (inactive)
26 | COc1cc(/C=C2\CCCC3=C2N=C2SC=NN2C3c2cc(OC)c(OC)c(OC)c2)cc(OC)c1OC (stereo not given) | 34.3% (inactive)

tested on: M14 melanoma; test: as above; details: 10 µM

Row | Structure (SMILES) | growth
27 | CN(C)CCOc1nc2ccccc2c2c1-c1ccc(Cl)cc1C2=O | -83.4% (active)
28 | CCOC(=O)C(CSC(c1ccccc1)(c1ccccc1)c1ccccc1)NC(=O)C(CSC(c1ccccc1)(c1ccccc1)c1ccccc1)NC(c1ccccc1)(c1ccccc1)c1ccccc1 (stereo not given) | 111% (inactive)
29 | O=C1OCC2=C1C(c1cccc(Cl)c1)c1cc3c(cc1N2CCO)CCC3 (stereo not given) | 8.51% (active)
30 | O=C(Nc1ccc(Cl)cc1)N1NC(c2ccc(Cl)cc2)C=C1c1ccccc1 (stereo not given) | 102% (inactive)
31 | S=c1[nH]ccn1-c1c(Cl)cccc1Cl | 98.1% (inactive)
32 | Cc1ccc(NC(=O)CSc2nc3ccccc3c(=O)n2CCc2ccccc2)c(C(=O)O)c1 | 97.8% (inactive)
33 | O=S(=O)(NCCCNc1nccc(-c2c(-c3ccc(F)cc3)nc3sccn23)n1)c1ccc(F)cc1 | 44.4% (inactive)
34 | CCn1cc(C(=O)O)c(=O)c2cnc(N3CCCC3)nc21 | 96.9% (inactive)
35 | O=c1c2ccccc2nc(SCCN2CCCCC2)n1CCc1ccccc1 | 103% (inactive)
36 | COc1cc2cc3c(nc2cc1OC)CCN3Cc1ccc(NC(=O)c2ccc(Cl)c(C(F)(F)F)c2)cc1 | 104% (inactive)
37 | CN(C)C(=S)N/N=C\C=N/NC(=S)N(C)C | 47.9% (inactive)
38 | COc1cc(Cl)cc(-c2nn(-c3cccc(NC(=O)c4ccc(Cl)c(Cl)c4)c3)cc2-c2ccncc2)c1 | 68.9% (inactive)
39 | CCCCCCCCCCCCCCCC(=O)OC1[C@@H](OC(=O)CCCCCCCCCCCCCCC)[C@@H](C(=O)N[C@@H](CCCCN)C(=O)OC)O[C@H]1n1cnc2c(=O)[nH]c(NC(=O)C(C)C)nc21 (stereo not given in full) | 93.7% (inactive)
40 | CSc1nn(-c2ccccc2)c2ncnc(Oc3ccccc3)c12 | 102% (inactive)
41 | COc1ccc(/C=C/C(=O)Nc2ccc(-c3nc4ccc(OC)cc4s3)cc2)cc1 | 106% (inactive)
42 | O=C(/C=C/c1cc2ccccc2[nH]c1=O)c1ccc2c(c1)OCO2 | 87.3% (inactive)
43 | COc1ccc(N2C(=O)C3c4[nH]c5ccc(OCc6ccccc6)cc5c4C4CCC(C(C)C)CC4C3C2=O)cc1 (stereo not given) | 124% (inactive)
44 | COc1cc(C(=C2O[C@@H]([C@H]3COC(C)(C)O3)[C@H]3OC(C)(C)O[C@@H]23)c2cc(OC)c(OC)c(OC)c2)cc(OC)c1OC | 106% (inactive)
45 | COc1ccccc1/C=C/C(=O)c1ccccc1 | 85.7% (inactive)
46 | COc1ccc(C2=Nc3c(C)nn(-c4ccccc4)c3NC(c3ccc(Oc4ccnc5cc(Cl)ccc45)c(OC)c3)C2)cc1 (stereo not given) | 95.1% (inactive)

Row | Structure (SMILES) | growth
47 | NC(=O)SCC(=O)Nc1ccc(S(N)(=O)=O)cc1 | 105% (inactive)
48 | c1ccc([I+]c2ccccc2)cc1 | 72.5% (inactive)
49 | CCN1CCCC1CNC(=O)c1ncc(-c2ccc(C(F)(F)F)cc2)c(NC2CCCCCC2)n1 (stereo not given) | 26.1% (inactive)
50 | Cc1ccc(N=Nc2c(N)nc(N)[nH]c2=O)cc1C | 97.2% (inactive)
51 | COc1ccc(/C=C2/CN(C(=O)c3ccc(C)cc3)C/C(=C\c3ccc(OC)cc3)C2=O)cc1 | 69.4% (inactive)
52 | COc1cc(-c2cc(/C=C3\C(=O)Nc4cc(Cl)ccc43)[nH]n2)cc(OC)c1OC | 19.6% (inactive)
53 | O=C(Nc1cccc(-n2cc(-c3ccncc3)c(-c3ccc(O)c(Cl)c3)n2)c1)c1ccc(N2CCOCC2)c(C(F)(F)F)c1 | 36.8% (inactive)
54 | COc1ccccc1CNCCCN1C(=O)c2ccc3c4c(ccc(c24)C1=O)C(=O)N(CCCN)C3=O | -62% (active)
55 | N=c1c2c(-c3ccccc3)c(-c3ccccc3)n(Cc3ccccc3)c2ncn1CCCO | 43.4% (inactive)
56 | CCCC(F)C(=O)O (stereo not given) | 97.5% (inactive)
57 | O=C(N/N=C\c1cc(Cl)ccc1[N+](=O)[O-])c1ccco1 | 108% (inactive)
58 | COC(=O)c1ccc(=O)oc1 | 101% (inactive)
59 | Oc1[nH]c2ccc(Cl)cc2c1/C=c1/ccc2c(c1)N=C(c1cc(F)cc(F)c1)N=2 | 68.5% (inactive)
60 | CN(Cc1ccccc1)Cc1ccc([N+](=O)[O-])cc1I | 102% (inactive)
61 | O=C(CCCCC(=O)Nc1ccc2c(c1)/C(=C/c1ccc[nH]1)C(=O)N2)NO | 58.6% (inactive)
62 | O=C1/C(=C/c2ccc(Cl)cc2)SC(=Nc2ccc(Cl)cc2)N1Cc1nc2ccccc2[nH]1 | 92.4% (inactive)
63 | O=C(C[P+](c1ccccc1)(c1ccccc1)c1ccccc1)C[P+](c1ccccc1)(c1ccccc1)c1ccccc1 | -75.4% (active)
64 | N=C(N)c1ccc(-c2ccc(-c3ccccc3)o2)nc1 | 97.9% (inactive)
65 | COc1cc(/C=C2\CCCC3=C2N=C2SC=NN2C3c2cc(OC)c(OC)c(OC)c2)cc(OC)c1OC (stereo not given) | 9.84% (active)
